Data as given in paper PMC12864922, “TDP-43 directly inhibits mRNA accumulation in neurites through modulation of mRNA stability”.
Whole data set: some 9,900 sequences, median “r (bound/input frequency ratio)” near 0.7, cut for the highest 2% near 6.5. What follows is part of a selection rich in the highest values, with near analogues and random picks from the rest.

B1: ENSMUSG00000061578.401|Ksr2 (ssRNA)
RNA: GGGAGUUCUACAGUCCGACGAUCGCUUCGAUAUCCGCAUGCUAUUAAUGUACAGACAUCUGGAUCAAGGGAUUAAAAAAAAAAGAAUCAGUCUCUUCCCGGAGGAAGCAUCCGGGGGAAAUGUAUUCCUUCGCCCUGCAAGGAGCCAAUGGGAAGAGAGGGGACCAUAUAGUUAGAGACAUUCCCUACCCCCCGACCACUGACCCGUCCAGACCCUCGCUUCUUACAAUGCCUCUUCUUCUGCCAGACCAGCCACCUGCCCCACUAACACCAAAUGGCUUCUGUCCCUGCUUCACGUUGCAAACUCUUGCGGUCGCACUAGUGUGGAAUUCUCGGGUGUCAAGG
B2: ENSMUSG00000061578.1371|Ksr2 (ssRNA)
RNA: GGGAGUUCUACAGUCCGACGAUCGCUUCGAUAUCCGCAUGCUACUUACAUCUCUGACCCAGUGAUCUUUCUAGGGGUCUGUCACAUGUCCCAACAGGUGGACAGCUCUCCAAGUCACCAACCUGAGGAAAAUAUCCCUCCUUGUAAAAAGGCUUUCUCUUUGUAAAUGAUUCUGUUGCCUUUUUCUAAACACAAAGUAUAUAUACCUAUAAAUGCUAUAUAUAUUAUAUAUGUGUAUAUACAUAAAGACUACUUCUUGUACAGCCCUCCACGGACCUCAGGCCCACUGUUUUCUCCAUGUCUGCUCUUGCGGUCGCACUAGUGUGGAAUUCUCGGGUGUCAAGG
B3: ENSMUSG00000022095.129|Fam160b2|254:258 (ssRNA)
RNA: GGGAGUUCUACAGUCCGACGAUCGCUUCGAUAUCCGCAUGCUACAGCUGGUUCCUCUCUGGCGCCUUCUGAACCCGUCUCAGCAAGUCCGAAACACCUGGGCAGAGAGGUCAUUGACCAGGGAUGGGGGCCCUUGCCCUCUGAAUCCUGCCCAGUGCCCAGGGGUCCAGGUGGAAUGUGGUCCUGGGGACUAUAGGAACUCAAGGUACAGAUGGGACAGGGCACCCCAACUCCAAACCCCAGAAGCCUAGUGAGGCUAGGCCGAGACACAAGCAGAUAGCUCUGGCAUUGUUCUUCCAUACUCCUCUUGCGGUCGCACUAGUGUGGAAUUCUCGGGUGUCAAGG
B4: ENSMUSG00000042529.446|Kcnj12 (ssRNA)
RNA: GGGAGUUCUACAGUCCGACGAUCGCUUCGAUAUCCGCAUGCUAAGCCCAUCUGGUGCUGUGCACCUGGUCCUUGUCCAGCCGAGGGCCUGGGGGCAGAAGAACACACCAUAGGGAGGCCCUUGUAUGGGUGUCUGCCCUAUGUGAGGUCAUAGAAUGUUAAAUCUAUUUUAAACGGUGAAACUGGAGAAUUUUCAUGUUAUUUUCAAUAAUAGUGGUAUCUAAAGAUGUAGGCAACAAGACUAGACCACAUUAAAUGCAUUUUGAUCUCUUUGAAUGCUACUGUGUUGAGAUGUGCGUCUCACCUCUUGCGGUCGCACUAGUGUGGAAUUCUCGGGUGUCAAGG
B5: ENSMUSG00000022095.98|Fam160b2|79:83 (ssRNA)
RNA: GGGAGUUCUACAGUCCGACGAUCGCUUCGAUAUCCGCAUGCUAGGGGAAGCCCCCUCUUCCUGCUCUACCCUCCUGGAGGCUGUUGCAAAAUUCCCAACUGCCUCCUGGCAGAGGCCCAAACAUACCUCUGCGCCCAGGCGGGGGCAGCUGCUAACAAGAGCCCUGGCGCAGCUGCAGCCAGGGCAGGCGAGAGCCUUGGAGCUGGGUGCCAGGCUCCAGCUCCAGCUCCAGCUGGUUCCUCUCUGGCGCCUUCUGAACCCGUCUCAGCAAGUCCGAAACACCUGGGCAGAGAGGUCAUUGACCUCUUGCGGUCGCACUAGUGUGGAAUUCUCGGGUGUCAAGG
B6: ENSMUSG00000090935.122|Synj2bp|46:51;222:232 (ssRNA)
RNA: GGGAGUUCUACAGUCCGACGAUCGCUUCGAUAUCCGCAUGCUAUUCGUGAGAUACCGAAAGCAGCUUUGAAAUGCUUGCUGUCUUCCACACACACCAAUGAACUCUCUCUCUCACUCACCAUCUCUGACAUCCUCCCAUAUUCUUUCUCCUCCACAUAGCCAAUACAAGAUUUAAAGUGACUGCUUAUCACCCAAAACCCUGCUAUUCAAAAUCUCCUAUUCUAAUGGAAGAGUACAGGGGUUAUUUGAAGAAAAGCUGUGGUGCACACACACACGGGGAAGCCUUGCUUAGAAUGAAUGAGACUCUUGCGGUCGCACUAGUGUGGAAUUCUCGGGUGUCAAGG
B7: ENSMUSG00000058297.93|Spock2 (ssRNA)
RNA: GGGAGUUCUACAGUCCGACGAUCGCUUCGAUAUCCGCAUGCUAAGGGAGGGCAGGCAGCUGAAAGCUGAGCGUCCUCCCCAAAUUGGGCUGAUUUGAUAUGAAAGCCCCACCACGGUCUUGUGGUGAUGAGGCAGGACCUGUACACACAGCAAGGCUUACUAUCCGUCUCCUGACAUCCGAAGAGCUCGUCGCAGGUGUGUCUAAUGGCCCUUGGGCUGCACGUGGUUAAGCAUAGCUGUCUCUGUGGCCCAACACAAAGAGGUAAACUUACUUAAAACACAGGGGUUUUGUUGCUGUUUGUUCUCUUGCGGUCGCACUAGUGUGGAAUUCUCGGGUGUCAAGG
B8: ENSMUSG00000004113.177|Cacna1b|55:59;63:67;78:82;232:236 (ssRNA)
RNA: GGGAGUUCUACAGUCCGACGAUCGCUUCGAUAUCCGCAUGCUAGUAACUUUAAAAAAAAAGUCAACAUGUAGGAAGGUCUCCAUUUUGCAUUGUUUCACACACUUCAUACCAAUGUUCCUCAUACUUUCUACCCUGCCUGGGAUGUCCCCAAUGACCCUGGCUCCUCUGCUCAACCAAGUGCCUGAUCUCUGGCUCUGAGCAUCGUGGAUGAGGUACGGCCUCAGGAAGCAUCGGGUGGAUUGGGUGGGAGCUGCUCAGAGCAGCACGGGGGCUACACACUUAGGGACAUUGACAGUGUCCAUCUCUUGCGGUCGCACUAGUGUGGAAUUCUCGGGUGUCAAGG

The binders below were run against TDP-43 (Homo sapiens, UniProt Q13148 1-414) (assay: RNA Bind-n-Seq with designed 260-mer pool; 25 mM Tris-HCl, 150 mM KCl, 3 mM MgCl2, BSA (printed 500 mg/mL), 20 units/mL SUPERase IN; pH not stated; 500 nM RNA pool, 1 h, 4 C; TDP-43 5, 50, 500 nM; high values mean tight binding). Settings: protein: recombinant; tags: SBP (GST cleaved off with PreScission; pGEX-GST-SBP).
Method in brief: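 The incubation lasted 1 h at 4 °C and used 500 nM of an in vitro-transcribed 260-nt 3′ UTR oligo pool with recombinant SBP-tagged TDP-43 at 5, 50 or 500 nM immobilized on streptavidin beads. It took place in 25 mM Tris-HCl, 150 mM KCl, 3 mM MgCl2, BSA and SUPERase IN. Bound RNA was washed, eluted with biotin, converted to cDNA, PCR-amplified and sequenced to give R, each oligo's normalized abundance in the bound sample divided by that in input. Two independent protein batches provided the duplicates.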

Chain of TDP-43 (Q13148 whole entry): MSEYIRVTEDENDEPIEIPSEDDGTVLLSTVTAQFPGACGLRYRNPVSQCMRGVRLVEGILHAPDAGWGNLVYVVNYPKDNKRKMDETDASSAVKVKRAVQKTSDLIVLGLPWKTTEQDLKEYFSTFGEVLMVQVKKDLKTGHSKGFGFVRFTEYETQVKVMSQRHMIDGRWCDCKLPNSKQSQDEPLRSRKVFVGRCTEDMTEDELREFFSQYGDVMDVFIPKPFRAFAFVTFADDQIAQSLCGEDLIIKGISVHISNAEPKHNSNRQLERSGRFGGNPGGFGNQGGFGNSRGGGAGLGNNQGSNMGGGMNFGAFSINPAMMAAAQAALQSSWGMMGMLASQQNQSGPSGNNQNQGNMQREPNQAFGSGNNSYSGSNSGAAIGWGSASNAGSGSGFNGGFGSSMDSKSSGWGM

| Binder | binding signal |
| --- | --- |
| B1 | 0.446 R (bound/input frequency ratio) |
| B2 | 0.0492 R (bound/input frequency ratio) |
| B3 | 0.357 R (bound/input frequency ratio) |
| B4 | 1.1 R (bound/input frequency ratio) |
| B5 | 0.706 R (bound/input frequency ratio) |
| B6 | 2.71 R (bound/input frequency ratio) |
| B7 | 0.528 R (bound/input frequency ratio) |
| B8 | 0.533 R (bound/input frequency ratio) |
